Measurements: the supplement of paper PMC6897291

System: U-2932
Experiment: growth inhibition by drug alone (1 - RLU/untreated control) (fraction); higher = stronger inhibition
Settings: 177Lu-lilotomab satetraxetan 0 ug/ml
Procedure: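 U-2932 ABC-DLBCL cells were pretreated or not for 18 h with 1 ug/ml 177Lu-lilotomab satetraxetan (600 MBq/mg), washed and seeded (3000 cells/well) on 384-well plates pre-printed with the Selleck Cambridge Cancer Compound library. Viability was read by RealTime-Glo luminescence on days 3-6 after seeding. Effect = 1 - RLU/mean RLU of the 48 untreated no-drug control wells per plate; Bliss score = (M-E)/(1-Fa), with E the expected Bliss-additive effect.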

CCC(CC)CC1(C(=O)Nc2ccccc2SC(=O)C(C)C)CCCCC1
growth inhibition by drug alone (10 nM, time (day): 3): 0.0325
growth inhibition by drug alone (10 nM, time (day): 4): 0.00234
growth inhibition by drug alone (10 nM, time (day): 5): 0.00914
growth inhibition by drug alone (10 nM, time (day): 6): 0.0506
growth inhibition by drug alone (1000 nM, time (day): 3): -0.0537
growth inhibition by drug alone (1000 nM, time (day): 4): -0.0604
growth inhibition by drug alone (1000 nM, time (day): 5): -0.0741
growth inhibition by drug alone (1000 nM, time (day): 6): -0.00871

Cc1nc(-c2ccc(OCC(C)C)c(C#N)c2)sc1C(=O)O [Febuxostat (Uloric)]
growth inhibition by drug alone (10 nM, time (day): 3): 0.06
growth inhibition by drug alone (10 nM, time (day): 4): 0.0554
growth inhibition by drug alone (10 nM, time (day): 5): 0.0252
growth inhibition by drug alone (10 nM, time (day): 6): -0.0354
growth inhibition by drug alone (1000 nM, time (day): 3): 0.00138
growth inhibition by drug alone (1000 nM, time (day): 4): 0.0444
growth inhibition by drug alone (1000 nM, time (day): 5): -0.00425
growth inhibition by drug alone (1000 nM, time (day): 6): -0.214

Cc1[nH]c(/C=C2\C(=O)Nc3ccc(S(=O)(=O)N(C)c4cccc(Cl)c4)cc32)c(C)c1C(=O)N1CCN(C)CC1
growth inhibition by drug alone (10 nM, time (day): 3): -0.0104
growth inhibition by drug alone (10 nM, time (day): 4): 0.00253
growth inhibition by drug alone (10 nM, time (day): 5): -0.0727
growth inhibition by drug alone (10 nM, time (day): 6): -0.198
growth inhibition by drug alone (1000 nM, time (day): 3): -0.0486
growth inhibition by drug alone (1000 nM, time (day): 4): -0.0391
growth inhibition by drug alone (1000 nM, time (day): 5): -0.0232
growth inhibition by drug alone (1000 nM, time (day): 6): 0.0376

COc1cc2ncnc(-n3nc(-c4ccccn4)nc3N)c2cc1OC
growth inhibition by drug alone (10 nM, time (day): 3): 0.133
growth inhibition by drug alone (10 nM, time (day): 4): 0.114
growth inhibition by drug alone (10 nM, time (day): 5): 0.0839
growth inhibition by drug alone (10 nM, time (day): 6): 0.0512
growth inhibition by drug alone (1000 nM, time (day): 3): 0.057
growth inhibition by drug alone (1000 nM, time (day): 4): 0.0631
growth inhibition by drug alone (1000 nM, time (day): 5): 0.00213
growth inhibition by drug alone (1000 nM, time (day): 6): -0.164

N#Cc1c(O)c2c(-c3ccc(-c4ccccc4O)cc3)csc2[nH]c1=O
growth inhibition by drug alone (10 nM, time (day): 3): 0.111
growth inhibition by drug alone (10 nM, time (day): 4): 0.0478
growth inhibition by drug alone (10 nM, time (day): 5): -0.0374
growth inhibition by drug alone (10 nM, time (day): 6): -0.062
growth inhibition by drug alone (1000 nM, time (day): 3): 0.0299
growth inhibition by drug alone (1000 nM, time (day): 4): -0.017
growth inhibition by drug alone (1000 nM, time (day): 5): -0.0537
growth inhibition by drug alone (1000 nM, time (day): 6): 0.0109
